From PubChem BioAssay AID602289 (National Center for Advancing Translational Sciences (NCATS), 2012)
Screen size: about 2,400 compounds; about 40 (2%) were called active. Roughly 1% stayed inconclusive and do not appear here.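 Rule for the calls: active = inhibition at or above 60%; inconclusive = inhibition from 0% up to below 60%; inactive = no inhibition observed.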 The full list was thinned out, with actives kept by preference.

Test: qHTS Assay for Small Molecule Inhibitors of Mitochondrial Division or Activators of Mitochondrial Fusion: Hit Validation in Malachite Green Assay
Conditions: purified GTPase, malachite green phosphate release, A650; stronger effect = higher value
Description: The budding yeast S. cerevisiae is a powerful system to study mitochondrial fusion. Unlike other organisms, yeast cells without functional mitochondrial DNA (mtDNA) can be propagated and studied as long as they maintain a mitochondrial compartment and are provided with a fermentable carbon source. When mitochondrial fusion is blocked in yeast, mitochondrial tubules rapidly fragment and division continues unopposed. Under conditions where fusion is compromised in mammalian cells, nearly identical changes in mitochondrial structure have been observed. Thus, these findings indicate that steady state mitochondrial structure in cells is a characteristic and specific indicator of fusion activity. Mounting evidence has pointed to a connection between mitochondrial dynamics and apoptosis in mammalian cells. These studies indicate that in mammalian cells mitochondrial dynamics are more integrated into cellular processes than in yeast cells and have evolved not only to distribute the organelle but also to aid in the regulation of cellular homeostasis. Mitochondrial fusion proteins attenuate apoptosis by inhibiting the release of cytochrome c from mitochondria, in part by controlling cristae structures. Thus, small molecules that inhibit mitochondrial fusion may promote apoptosis and potentially act as novel chemotherapeutics and stimulation of apoptosis has become an attractive target of anti-cancer therapies. To identify inhibitors of mitochondrial division, we exploit the growth phenotypes of mitochondrial fusion-defective mutants. The temperature sensitive fusion alleles, such as fzo1-1 and mgm1-5, cause mitochondrial membranes to fragment in cells under non-permissive conditions and cells lose mtDNA, and are unable to grow in the presence of non-fermentable carbon source glycerol. Inhibiting mitochondrial division rescues growth. The hits were tested by the assay provider in a malachite green assay. NIH Chemical Genomics Center [NCGC] NIH Molecular Libraries Probe Production Centers Network [MLPCN] MLPCN Grant: MH081279 Assay Submitter (PI): Jodi M. Nunnari
Malachite Green Reagent Malachite Green carbinol base- Aldrich 229105 Ammonium molybdate - Sigma A7302 For 100 mL Malachite Green reagent in 1N HCl 16 mL conc. HCL + 32 mL H20 = 48 mL 4N HCl 34 mg malachite green base into 40 mL 1N HCl (10 mL 4N HCl + 30 mL H20) 1 g ammonium molybdate in 15 mL 4N HCl Mix Solutions together. Bring up to […] with H2O. Filter using a 0.2 um tissue culture filter unit (has plastic bottle attached) store at 4 masculine C. (Avoid Glassware/Plastics washed in detergent. Mix solutions in 50 mL conical vials.) For 20 uL reaction volume 1.0 uL Test Drug or DMSO: Added first to each well […]: 25 mM Hepes/Pipes pH 7.0 (H/P) 2.0 uL: 50 mM MgCl2 (final 5mM) 2.32 uL: 1 M NaCl (with contributing protein salt, Final = 150mM) 13.4 uL per reaction. Can be mixed in larger volume (Mini Master Mix) 1.6 uL: Protein 7.5 uM or Protein Freezing Buffer. (Final = 0.6uM) After Protein Added to mini Master Mix, 15ul Total Master Mix added to each well with drug. 4 uL: 500 uM GTP (Final = 100uM), Dilute with 25 mM H/P, store on ice. 20 uL Total Volume Make Master Mix: (Calculate desired reactions and add a few for multi-channel pipetting volume). Multiply the number of desired reactions by 13.4 uL for total Mini Master volume. Multiply the number of desired reactions by 1.6 uL for total Protein volume. Mix, and keep on ice until added to wells. Add 15 uL of Master Mix to each reaction well, incubate with drug for 10 min. For Positive (No Drug) controls add 15 uL Master Mix to wells with only 1 uL DMSO. Make PFB (Protein Freezing Buffer) (no Protein) Master Mix. Multiply the number of desired reactions by 13.4 uL for total Mini Master volume. Multiply the number of desired reactions by 1.6 uL for total PFB volume. Mix, and keep on ice until added to wells Add 10 uL of PFBMaster Mix to each Phosphate Standards well, and 15 uL to each negative control well with DMSO. […]
In the case of `Nc1c(-c2ccccc2)c(CSc2nc3ccccc3[nH]2)nn1-c1ccc(Cl)cc1`, the inhibition is reported as “inactive”.
With `O=c1c2ccccc2nc(/C=C/c2cccnc2)n1Cc1ccccc1` the inhibition was “inactive”.
With `CCNc1ccc(Br)cc(C(=O)/C=C/c2ccc(Cl)cc2)c1=O` the inhibition was 100% (active).
With `COc1ccc(NC(=O)CSCC(=O)N(C)Cc2ccc(Cl)c(Cl)c2)cc1` the inhibition was “inactive”.
In the case of `CC(CCc1ccccc1)NC(=O)/C=C/c1ccc(F)cc1` (stereo not drawn), the inhibition is reported as “inactive”.
For `C[C@@]12C(=O)N(Cc3ccccc3)CC(=O)N1[C@H]1c3cc(Cl)ccc3OC[C@@H]1[C@@H]2c1ccccc1`, the inhibition was “inactive”.
In the case of `O=C1C=C(c2cccc(Cl)c2)C[C@@H](c2ccc3c(c2)OCO3)C1`, the inhibition is reported as “inactive”.
With `O=C(NCc1ccc2c(c1)OCO2)c1ccc(CSCc2ccc(Cl)cc2)o1` the inhibition was “inactive”.
In the case of `COc1ccc(-c2nnc(NC(=O)c3ccc(F)cc3)o2)cc1`, the inhibition is reported as 63.4% (active).
For `O=C(Nc1ccc(Cl)cc1C(=O)Nc1ccccn1)c1ccco1`, the inhibition was “inactive”.
For `O=C(Nc1nc(-c2cccs2)cs1)c1cccc(S(=O)(=O)N2CCCCC2)c1`, the inhibition was “inactive”.
In the case of `COc1ccccc1/C=C/C(=O)c1ccc(NC(C)=O)cc1`, the inhibition is reported as “inactive”.
In the case of `COc1ccc(-c2cc(C(=O)OC(C)C(=O)Nc3c(C)n(C)n(-c4ccccc4)c3=O)c3ccccc3n2)cc1` (stereo not drawn), the inhibition is reported as “inactive”.
In the case of `COc1ccc(-c2ccc(-c3nc4ccc(C)cn4c3NC3CCCCC3)cc2OC)cc1`, the inhibition is reported as “inactive”.
With `O=C(Nc1nnc(-c2ccccc2)o1)c1cc(-c2cccs2)nc2ccccc12` the inhibition was “inactive”.
In the case of `Cc1ccc(C)c(N2CCN(C(=O)CCCn3c(=O)c4cccn4c4cccnc43)CC2)c1`, the inhibition is reported as “inactive”.
In the case of `O=C(Oc1c(Cl)cc(Cl)c2cccnc12)c1ccco1`, the inhibition is reported as 67.8% (active).
For `O=C(CCCN1C(=O)/C(=C/c2ccccc2)SC1=S)Nc1ccccc1O`, the inhibition was “inactive”.
For `Cc1ccc(-n2nnnc2SCC(=O)c2cc(C)n(-c3cc(C)on3)c2C)c(C)c1`, the inhibition was “inactive”.
In the case of `COc1ccc(-c2nn(-c3ccccc3)cc2/C=N/Nc2ccc3ccccc3n2)cc1OC`, the inhibition is reported as “inactive”.
With `Cc1ccc(C)c(N2CCN(C(=O)c3csc4ccccc34)CC2)c1` the inhibition was “inactive”.
For `Cc1cccc(C(=O)N(Cc2nc3ccccc3c(=O)[nH]2)C2CCCCC2)c1`, the inhibition was “inactive”.
For `O=S(=O)(Nc1cccc2c1CCCC2)c1ccc(Cl)cc1`, the inhibition was “inactive”.
With `O=C(Nc1cc(-c2ccccc2)cs1)c1ccco1` the inhibition was “inactive”.
For `COc1ccc(C(=O)Nc2nc(-c3cccs3)cs2)cc1`, the inhibition was “inactive”.
With `CCOC(=O)c1sc(NC(=O)c2ccncc2)c(C#N)c1C` the inhibition was 104% (active).
For `COC(=O)c1cc2c(ccn2-c2ccc(F)cc2)n1Cc1ccc(OC(C)=O)cc1`, the inhibition was “inactive”.
In the case of `Cc1c(C(=O)O)cccc1-c1ccc(/C=N/Nc2ccc(Br)cc2)o1`, the inhibition is reported as “inactive”.
